Experimental data taken from PubChem BioAssay.
Calls of active or inactive are those of the source.

Experiments:
[1] = system: Plasmodium falciparum Sir2 (PF13_0152, Sir2A); assay: Plasmodium falciparum Sir2A binding compounds – biochemical, small-molecule microarray, 635 nm fluorescence, primary screen (AID 1098); settings: fluorescence 635 nm, higher = more signal;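 further: score merges spot fluorescence intensity with its signal-to-noise ratio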
[2] = probe aDKK1 binding to arrayed compounds – biochemical, biotinylated probe, 635/667 nm fluorescence, primary screen (AID 1099); settings: small-molecule microarray, higher = more signal;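 further: score merges 667nm spot fluorescence with signal to noise across triplicate slides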
[3] = probe aCHRDL2 binding to arrayed compounds – biochemical, biotinylated probe, 635/667 nm fluorescence, primary screen (AID 1100); settings: small-molecule microarray, higher = more signal
[4] = change in splice reporter luminescence, either direction, cell-based, HEK293, spliceosome inhibition project, primary screen (AID 1101); settings: HEK293 splicing luciferase reporter, 24 h, higher = more signal, called active from +8 up or from −8 down;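 further: HEK293 cells carrying a splicing-competent luciferase reporter gene; test concentration not given here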
[5] = target: Fibroblast growth factor 10 (Homo sapiens) (UniProt O15520); assay: compounds binding fibroblast growth factor 10 – biochemical, small-molecule microarray, 635 nm fluorescence, primary screen (AID 1102); settings: FGF10 binding, fluorescence 635 nm, higher = more signal
Chain of Fibroblast growth factor 10 (Homo sapiens) (O15520 whole entry, looked up): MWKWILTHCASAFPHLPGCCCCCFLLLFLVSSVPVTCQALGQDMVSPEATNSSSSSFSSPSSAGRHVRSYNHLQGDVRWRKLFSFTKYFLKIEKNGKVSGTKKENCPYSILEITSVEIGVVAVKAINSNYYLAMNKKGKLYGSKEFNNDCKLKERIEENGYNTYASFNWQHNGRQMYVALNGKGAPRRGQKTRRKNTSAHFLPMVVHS

[6] = system: glycogen synthase kinase-3 (GSK3A per assay name; protocol says GSK3B); assay: compounds binding glycogen synthase kinase-3 – biochemical, small-molecule microarray, 635 nm fluorescence, GSK3A, primary screen (AID 1103); settings: fluorescence 635 nm, higher = more signal; further: the record names both GSK3A and GSK3B
[7] = target: Epidermal growth factor receptor (Homo sapiens) (UniProt P00533); assay: compounds binding epidermal growth factor receptor – biochemical, small-molecule microarray, 635 nm fluorescence, primary screen (AID 1104); settings: EGFR binding, higher = more signal;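 further: score merges 667 nm emission intensity with spot signal to noise over triplicate slides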
Chain of Epidermal growth factor receptor (Homo sapiens) (P00533 whole entry, looked up): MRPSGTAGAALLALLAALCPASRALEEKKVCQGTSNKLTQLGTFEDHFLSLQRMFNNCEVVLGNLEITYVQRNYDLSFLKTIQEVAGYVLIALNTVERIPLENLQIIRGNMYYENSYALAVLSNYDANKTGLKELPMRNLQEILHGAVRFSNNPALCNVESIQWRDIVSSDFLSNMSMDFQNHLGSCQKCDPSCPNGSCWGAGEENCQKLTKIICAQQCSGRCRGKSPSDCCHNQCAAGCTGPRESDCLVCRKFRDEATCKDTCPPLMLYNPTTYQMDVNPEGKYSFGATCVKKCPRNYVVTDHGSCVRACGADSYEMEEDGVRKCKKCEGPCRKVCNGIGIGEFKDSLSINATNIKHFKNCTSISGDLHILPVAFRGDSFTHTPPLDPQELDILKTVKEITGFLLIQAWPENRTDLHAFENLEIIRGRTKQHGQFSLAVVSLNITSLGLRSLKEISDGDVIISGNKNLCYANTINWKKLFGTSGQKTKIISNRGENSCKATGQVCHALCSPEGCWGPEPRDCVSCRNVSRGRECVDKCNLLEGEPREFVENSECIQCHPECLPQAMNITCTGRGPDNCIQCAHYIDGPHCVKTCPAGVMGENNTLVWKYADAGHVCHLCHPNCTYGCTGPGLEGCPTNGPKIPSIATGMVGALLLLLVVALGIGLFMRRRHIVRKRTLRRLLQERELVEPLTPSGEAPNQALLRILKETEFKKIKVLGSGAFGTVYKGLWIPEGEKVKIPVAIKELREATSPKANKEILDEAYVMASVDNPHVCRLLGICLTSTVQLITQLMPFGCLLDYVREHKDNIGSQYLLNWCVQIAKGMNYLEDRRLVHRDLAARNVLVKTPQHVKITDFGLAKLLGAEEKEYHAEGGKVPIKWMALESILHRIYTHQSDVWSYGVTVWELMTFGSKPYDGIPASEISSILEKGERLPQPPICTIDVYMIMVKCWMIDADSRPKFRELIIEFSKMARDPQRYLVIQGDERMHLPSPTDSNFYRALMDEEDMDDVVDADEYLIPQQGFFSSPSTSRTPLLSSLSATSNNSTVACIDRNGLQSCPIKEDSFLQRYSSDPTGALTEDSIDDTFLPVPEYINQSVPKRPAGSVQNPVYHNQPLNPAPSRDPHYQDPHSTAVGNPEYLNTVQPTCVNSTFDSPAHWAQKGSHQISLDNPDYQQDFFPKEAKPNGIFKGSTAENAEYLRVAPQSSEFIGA

[8] = target: Follistatin-related protein 3 (Homo sapiens) (UniProt O95633); assay: compounds binding follistatin-related protein 3 – biochemical, small-molecule microarray, 635 nm fluorescence, primary screen (AID 1105); settings: FSTL3 binding, higher = more signal;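 further: score merges emission near 667 nm and signal to noise per printed spot across three slides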
Chain of Follistatin-related protein 3 (Homo sapiens) (O95633 whole entry, looked up): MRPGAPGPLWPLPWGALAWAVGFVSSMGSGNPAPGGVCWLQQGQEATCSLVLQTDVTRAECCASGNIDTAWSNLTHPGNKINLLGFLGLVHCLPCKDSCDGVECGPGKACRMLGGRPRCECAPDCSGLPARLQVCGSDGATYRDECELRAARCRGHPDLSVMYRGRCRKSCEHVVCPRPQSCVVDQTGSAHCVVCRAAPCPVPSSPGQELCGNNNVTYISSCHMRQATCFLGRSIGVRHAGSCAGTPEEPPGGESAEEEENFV

[9] = target: Dickkopf-related protein 1 (Homo sapiens) (UniProt O94907); assay: small molecules binding DKK1 protein – biochemical, small-molecule microarray, 635 nm fluorescence scan, primary screen (AID 1106); settings: higher = more signal;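 further: score merges emission near 667 nm with signal to noise over three replicate slides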
Chain of Dickkopf-related protein 1 (Homo sapiens) (O94907 whole entry, looked up): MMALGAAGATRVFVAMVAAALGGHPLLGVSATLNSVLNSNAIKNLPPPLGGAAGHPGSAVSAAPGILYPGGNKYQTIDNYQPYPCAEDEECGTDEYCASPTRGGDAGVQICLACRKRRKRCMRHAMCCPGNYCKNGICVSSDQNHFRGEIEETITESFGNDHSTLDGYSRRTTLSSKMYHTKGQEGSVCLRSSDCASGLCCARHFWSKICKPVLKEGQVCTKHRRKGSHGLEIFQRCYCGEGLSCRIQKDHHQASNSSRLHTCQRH

[10] = system: Inhibin beta A chain (activin A); assay: small molecules binding activin A – biochemical, small-molecule microarray, 635 nm fluorescence scan, primary screen (AID 1107); settings: INHBA, higher = more signal;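 further: mouse activin A protein probed at 4.33 µg/mL on printed slides; score merges bound-protein fluorescence near 667 nm with spot signal-to-noise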
[11] = system: Human papillomavirus type 1a protein E7 (residues 44-93); assay: small molecules binding HPV E7 44-93 – biochemical, small-molecule microarray, residues 44-93, 635 nm fluorescence, primary screen (AID 1108); settings: fluorescence 635 nm, higher = more signal;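 further: E7 fragment applied at 1 µg/mL in TBST for 1 h at 4 C; score combines spot fluorescence with its signal to noise ratio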
[12] = hepatitis C replication reporter changes, two-sided – Huh7 cells, luciferase reporter, HCV replication inhibitor project, primary screen (AID 1109); settings: Huh7 HCV replicon luciferase reporter, 48 h; higher = more signal;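 further: huh7 hepatoma cells harbouring a luciferase neomycin HCV replicon reporter; luciferase luminescence as measure of HCV replicon replication; test concentration not given here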
[13] = target: Left-right determination factor 2 (Homo sapiens) (UniProt O00292); assay: small molecules binding LEFTY2 protein – biochemical, small-molecule microarray, 635 nm fluorescence scan, primary screen (AID 1110); settings: higher = more signal
Chain of Left-right determination factor 2 (Homo sapiens) (O00292 whole entry, looked up): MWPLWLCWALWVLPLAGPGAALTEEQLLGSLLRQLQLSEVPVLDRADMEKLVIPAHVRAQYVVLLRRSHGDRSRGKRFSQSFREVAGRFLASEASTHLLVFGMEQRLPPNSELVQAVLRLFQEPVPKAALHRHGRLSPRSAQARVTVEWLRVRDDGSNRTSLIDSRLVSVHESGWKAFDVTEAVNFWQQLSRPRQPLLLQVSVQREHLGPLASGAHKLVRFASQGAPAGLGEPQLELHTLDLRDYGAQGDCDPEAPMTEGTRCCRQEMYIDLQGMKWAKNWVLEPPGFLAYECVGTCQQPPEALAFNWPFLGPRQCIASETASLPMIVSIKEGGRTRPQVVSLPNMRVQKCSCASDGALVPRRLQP

[14] = target: Calmodulin-1 (Homo sapiens) (UniProt P0DP23); assay: small molecules binding calmodulin-1 with EGTA – biochemical, small-molecule microarray, Cy5-labelled CALM1, profiling panel (AID 1111); settings: Cy5-CALM1 binding fluorescence, higher = more signal;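 further: labelled calmodulin applied in Tris saline Tween buffer holding calcium plus EGTA and DTT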
[15] = target: Calmodulin-1 (Homo sapiens) (UniProt P0DP23); assay: small molecules binding Ca-loaded calmodulin-1 – biochemical, small-molecule microarray, Cy5-labelled CALM1, plus calcium, artefact control for SMM control-protein annotation, profiling panel (AID 1112); settings: Cy5-CALM1 binding fluorescence, higher = more signal;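 further: score merges spot fluorescence with signal to noise from triplicate slides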
[16] = probe aWnt5a binding to arrayed compounds – biochemical, biotinylated probe, 635/667 nm fluorescence, primary screen (AID 1113); settings: small-molecule microarray, higher = more signal;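 further: score merges 667 nm fluorescence intensity with signal-to-noise per printed feature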
[17] = probe aShh binding to arrayed compounds – biochemical, biotinylated probe, 635/667 nm fluorescence, primary screen (AID 1114); settings: small-molecule microarray, higher = more signal;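 further: probe is biotin-labelled aShh protein from a stem cell growth factor screen; measures binding of labelled protein to compounds printed on the slide; score merges feature fluorescence at 667 nm with signal-to-noise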
[18] = probe aNog binding to arrayed compounds – biochemical, biotinylated probe, 635/667 nm fluorescence, primary screen (AID 1115); settings: small-molecule microarray, higher = more signal;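 further: probe is biotinylated aNog protein used at 0.15 µg/mL for 1 h at 4 C; z-score combines 667 nm fluorescence of each spot with its signal to noise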
[19] = target: Torsin-1A-interacting protein 1 (Homo sapiens) (UniProt Q5JTV8); assay: compound microarray binding of lysate hLAP1 – cell lysate, small-molecule microarray, COS7 lysate, 635/667 nm fluorescence, primary screen (AID 1116); settings: 635 nm fluorescence, higher = more signal
Chain of Torsin-1A-interacting protein 1 (Homo sapiens) (Q5JTV8 whole entry, looked up): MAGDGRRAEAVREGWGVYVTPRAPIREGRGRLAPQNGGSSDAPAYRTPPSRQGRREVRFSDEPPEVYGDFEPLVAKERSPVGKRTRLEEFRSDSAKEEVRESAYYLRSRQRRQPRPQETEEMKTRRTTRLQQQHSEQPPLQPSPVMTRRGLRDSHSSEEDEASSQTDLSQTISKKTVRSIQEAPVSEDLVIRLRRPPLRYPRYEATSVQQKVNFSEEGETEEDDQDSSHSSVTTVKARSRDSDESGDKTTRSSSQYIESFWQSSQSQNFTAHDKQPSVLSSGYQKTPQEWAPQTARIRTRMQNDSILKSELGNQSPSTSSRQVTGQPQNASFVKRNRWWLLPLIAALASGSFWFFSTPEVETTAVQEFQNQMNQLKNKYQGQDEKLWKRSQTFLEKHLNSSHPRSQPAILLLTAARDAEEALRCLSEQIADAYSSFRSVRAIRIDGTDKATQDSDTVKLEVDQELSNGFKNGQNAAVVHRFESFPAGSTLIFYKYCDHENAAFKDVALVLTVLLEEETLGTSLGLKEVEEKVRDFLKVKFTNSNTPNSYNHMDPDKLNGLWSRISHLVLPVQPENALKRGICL

[20] = target: Alpha-bungarotoxin (Bungarus multicinctus) (UniProt P60615); assay: compounds binding labelled alpha-BTX control protein – biochemical, small-molecule microarray, Alexa647 label, 635/667 nm fluorescence, artefact control for SMM control protein annotation, profiling panel (AID 1117); settings: alpha-BTX-A647 binding fluorescence, higher = more signal
Chain of Alpha-bungarotoxin (Bungarus multicinctus) (P60615 whole entry, looked up): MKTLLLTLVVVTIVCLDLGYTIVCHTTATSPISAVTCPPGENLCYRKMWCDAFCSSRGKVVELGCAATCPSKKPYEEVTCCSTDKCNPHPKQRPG

SMILES	composite z-score [1]	composite z-score [2]	composite z-score [3]	z-score [4]	composite z-score [5]	composite z-score [6]	composite z-score [7]	composite z-score [8]	composite z-score [9]	composite z-score [10]	composite z-score [11]	z-score [12]	composite z-score [13]	composite z-score [14]	composite z-score [15]	composite z-score [16]	composite z-score [17]	composite z-score [18]	composite z-score [19]	composite z-score [20]
CC(C)CNC(=O)[C@@]1(C)c2ccccc2C(=O)N(Cc2ccccc2)[C@H]1c1ccc(CO)cc1	0.651	0.569	1.19	0.622 (inactive)	-1.21	-1.01	-1.56	-2.11	-1.88	-1.02	-0.205	0.0768	-1.55	-1.21	0.431	-0.192	-0.0735	-0.327	0.055	-0.905
C[C@@]1([C@@H](NC(=O)c2cccs2)c2ccc(-c3ccccc3)cc2)C[C@H]1C1CCCCC1	0.385	-0.336	0.126	-3.26 (inactive)	-0.728	-1.74	-0.84	-0.671	0.0374	1.49	-0.309	-1.47	-0.919	0.645	0.111	-0.302	-0.478	0.356	0.0643	-0.344
COC(=O)[C@@]1(Cc2ccc(OC)cc2)[C@H]2c3cc(C(=O)N(C)C)n(Cc4cc(F)c(F)c(F)c4)c3C[C@H]2CN1C(=O)c1ccccc1	0.85	1.59	1.03	-2.2 (inactive)	0.519	1.02	0.261	0.745	-0.958	0.882	1.43	-2.04	0.159	2.29	1.17	0.225	0.75	1.73	1.19	1.86
[N-]=[N+]=NCc1ccccc1C[C@@]1(C(=O)NCCN2CCOCC2)N=C(c2ccc(OCCCO)cc2)O[C@@H]1c1ccccc1CN=[N+]=[N-]	0.668	0.914	0.491	0.139 (inactive)	1.15	0.602	0.244	1.29	0.855	0.817	1.42	-2.7	0.461	1.68	0.191	0.0037	0.199	0.291	0.272	1.04
COCCOC(=O)N1C(=O)[C@@]2(c3cc(C#CCCO)ccc31)[C@H](C(=O)N1CCc3cc(OC)c(OC)cc3C1)[C@H]1C(=O)O[C@H](c3ccccc3)[C@H](c3ccccc3)N1[C@@H]2c1ccc(OCCO)cc1	1.19	0.125	-0.199	-0.575 (inactive)	1.37	1.2	0.846	1.4	0.609	0.0945	1.32	-1.32	0.887	0.842	0.224	-0.0731	-0.304	0.299	0.868	0.826
CN1C(=O)C2C=CC(C(O)COCc3ccccc3)N(Nc3ccccc3)C2C1=O (stereo not given)	0.867	-0.109	0.285	1.43 (inactive)	0.558	0.453	0.132	1.06	0.0378	1.18	0.372	0.74	0.0615	-0.0981	-0.57	0.0403	-0.0793	1.03	0.661	0.347
